High-throughput results deposited in PubChem by National Center for Advancing Translational Sciences (NCATS).
AmpC nodet inh – blocks E. coli AmpC beta-lactamase in absence of detergent. P00811. AmpC nitrocefin hydrolysis, absorbance 480 nm, no detergent. Potency, µM (doses to about 28.7 µM). actives 1.8% (n = 71,000). AID 585
Target sequence (P00811 whole entry, looked up): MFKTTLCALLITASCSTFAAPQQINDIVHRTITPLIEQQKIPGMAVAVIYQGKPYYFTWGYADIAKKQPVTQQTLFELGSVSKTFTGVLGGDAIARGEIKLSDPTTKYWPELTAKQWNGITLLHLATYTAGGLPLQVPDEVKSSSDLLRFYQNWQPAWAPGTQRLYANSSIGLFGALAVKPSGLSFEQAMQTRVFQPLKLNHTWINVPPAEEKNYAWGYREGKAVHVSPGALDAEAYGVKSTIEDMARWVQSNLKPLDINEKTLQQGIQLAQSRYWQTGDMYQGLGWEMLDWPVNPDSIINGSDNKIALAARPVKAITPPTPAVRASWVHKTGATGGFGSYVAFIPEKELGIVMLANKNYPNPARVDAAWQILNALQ
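AmpC, 20 mM phosphate pH 7.0; 15 min cpd preinc, RT; start with nitrocefin (800 uM stock); A480 kinetic read, 20 s intervals, 4 min. No-enzyme wells = negative control.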
LT uptake inh – inhibitors of anthrax lethal toxin internalization; actives 0.67% (n = 70,000); AID 912; Cells, anthrax lethal toxin internalization, FRET ratio (460/530); Potency, µM (highest dose often 40 µM), usual class: inhibitors; further: nearly all actives have a fitted effect of over 50% in size
AmpC det inh – inhibitors of E. coli AmpC beta-lactamase with detergent; Potency, µM (highest dose often 28.7 µM); purified AmpC, nitrocefin hydrolysis with detergent; actives 0.09% (n = 71,000); active means well fitted curve in the direction sought with a large enough effect; inconclusive means small, poorly fitted or top-dose-only effect
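E. coli AmpC (5.3 nM) in 20 mM phosphate pH 7.0 with 0.01% Triton X-100, preincubated 15 min RT with compound; nitrocefin (2 uL of 800 uM stock) hydrolysis followed by 480 nm absorbance every 20 s over 4 min.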
Prx2 Sm inh – blocks S. mansoni peroxiredoxin 2 enzymatic activity; S. mansoni Prx2 activity coupled to TGR/GSH (TGR is thioredoxin glutathione reductase), NADPH fluorescence loss, qHTS; Potency, µM; actives 0.07% (n = 65,000); AID 448
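Prx2 activity was followed as the loss of NADPH fluorescence (ex 365/em 450 nm), read every 30 sec for 8 min after H2O2 start. The enzyme mix (50 nM Prx2, 25 nM TGR, GSH, NADPH; pH 7.4 phosphate buffer) was incubated with compound for 15 min at room temperature first.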
Numbers stand for hits; – = inactive; ? = inconclusive; · = no result shown; [ ] = remark or other dose. An excerpt weighted towards active compounds, which were near 2.4% of everything screened. Unless noted, the call rests on the fitted dose curve.

SMILES | AmpC nodet inh | LT uptake inh | AmpC det inh | Prx2 Sm inh
Cc1ccc(-c2nc(CS(=O)CC(=O)NCCN3CCOCC3)c(C)o2)cc1 (stereo not drawn) | 4µM[single pt active] | – | – | –
CCN(CC)c1ccc(NC(=O)C2CCCN(S(=O)(=O)c3cccnc3)C2)c(C)c1 (stereo not drawn) | 4µM[single pt active] | – | – | –
CC(=O)O[C@@H]1CC[C@]2(C)[C@H]3CC[C@]4(C)[C@H](C[C@H]5CCCC[C@@]54C(C)=O)[C@@H]3CC(=O)[C@@]2(O)C1 | – | ? | – | –
COC(=O)c1cc(-c2ccc(OC)c(OC)c2)on1 | – | – | – | –
CS(=O)(=O)N(Cc1ccco1)CC(O)Cn1c2ccccc2c2ccccc21 (stereo not drawn) | – | 10µM | – | –
CCOc1ccc(Cn2nnc(C(=O)NCCc3ccccc3)c2N)cc1 | 4µM[single pt active] | – | – | –
CCOC(=O)C(C)Sc1nnc(Cc2cc(=O)[nH]c(=O)[nH]2)n1-c1ccc(OCC)cc1 (stereo not drawn) | 4µM[single pt active] | – | – | –
c1ccc2c([C@@H]3CCN(CCN4CCOCC4)C3)c[nH]c2c1 | –[5.75 µM] | ? | –[5.75 µM] | –
NC[C@H](O)C1CCCCCCC1 | – | – | – | –
N#Cc1cccc(-c2nccc(NCc3ccccc3)n2)c1 | – | – | – | –
Nc1nc(SCc2ccccc2[N+](=O)[O-])c2[nH]cnc2n1 | –[5.75 µM] | ? | –[5.75 µM] | –
CC[C@H]1CN2CC[C@@H]1C[C@@H]2[C@H](O)c1ccnc2ccccc12 | – | – | – | –
O=C(O)c1c2c(c(O)c3c1CN(C1CCCCC1)CO3)OCN(C1CCCCC1)C2 | –[5.75 µM] | –[8 µM] | –[5.75 µM] | –
CCOC(=O)N1CCC(NC(=O)C2CCCN(Cc3nc(-c4cccc(Cl)c4)oc3C)C2)CC1 (stereo not drawn) | – | ? | – | –
COc1cc2c(cc1OC)-c1nnc(-c3cccs3)n1C(C)(C)C2 | 4µM[single pt active] | – | – | –
O=C(Cn1ncc2c(=O)oc3ccccc3c21)N(Cc1ccco1)C1CCCCC1 | 3.2µM[single pt active] | – | – | –
O=C(Nc1nc(-c2ccccc2)cs1)c1cccs1 | – | 10µM | – | ·
Cc1cc(Nc2ccccc2)nc(-c2ccccc2O)n1 | – | 13µM | – | –
COc1ccc2[nH]cc(CCNc3ncnc4ccc(-c5ccccc5OC)cc34)c2c1 | – | 10µM | – | –
CSc1nc(N)c(C#N)c(-c2ccc(Cl)cc2)c1C#N | ? | ? | – | –
CCC1CCCN1Cn1cnc2c([nH]c3ccc(OC)cc32)c1=O (stereo not drawn) | – | – | – | –
c1ccc(CN2CCN(CCCNc3ccc4nnc(-c5ccccc5)n4n3)CC2)cc1 | – | ? | – | –
COc1ccc(CNC(=O)c2cc(-c3cccc(OC)c3)on2)cc1 | – | ? | – | –
Nc1ccc(N2CCCCC2)cc1N1CCCCC1 | – | – | – | –
Cc1nn2c(=O)cc(CSc3nc4ccccc4[nH]3)nc2s1 | 3.98µM[single pt active] | – | – | –
SMILES | AmpC nodet inh | LT uptake inh | AmpC det inh | Prx2 Sm inh
CC1=C(C(=O)OC(C)C)C(c2cccs2)n2ncnc2N1 (stereo not drawn) | 4µM[single pt active] | ? | – | –
C[C@H]1CC[C@@H]2[C@@H](C)C(=O)O[C@H]3O[C@@]4(C)CC[C@@H]1[C@]32OO4 | – | ? | – | –
COc1ccccc1-c1cc(C(F)(F)F)nc(S(=O)(=O)CCCC(=O)N2CCOCC2)n1 | – | 1.58µM | – | –
Cc1cccc(NC(=O)CN2C(=O)COc3ccc(Cl)cc32)c1 | – | ? | – | –
Cc1sc2nc3ccc(N4CCCC4)nn3c(=O)c2c1C | 4µM[single pt active] | – | – | –
Cc1cc(NC(=O)CSc2ncnc3sc4c(c23)CCC(C)C4)no1 (stereo not drawn) | 5µM | – | – | –
Cc1ccccc1-c1nc(CS(=O)CC(=O)NCCN2CCOCC2)c(C)o1 (stereo not drawn) | 4µM[single pt active] | – | – | –
CCc1cc2c(=O)n(Cc3ccco3)c(SCc3c(C)noc3C)nc2s1 | – | 10µM | – | –
COc1ccc(-c2cc(C(F)(F)F)nc(S(=O)(=O)CCC(=O)N3CCOCC3)n2)cc1 | – | ? | – | –
CC(=O)c1ccc(OCC(O)CN2C(C)CCCC2C)cc1 (stereo not drawn) | 4µM[single pt active] | – | – | –
Cc1cc(NC(=O)Cn2c(=O)n(Cc3ccccc3)c(=O)c3ccccc32)no1 | 10µM | – | – | –
O=C1c2ccccc2C(O)N1c1cccnc1 (stereo not drawn) | 3.98µM[single pt active] | – | – | –
Cc1cccc(C)c1OCC(O)Cn1ccnc1C (stereo not drawn) | 4µM[single pt active] | – | – | –
CCCCCCCCCCCCCCCCCC(=O)NC[C@@H](COP(=O)([O-])OCC[N+](C)(C)C)OCC | – | ? | – | ?
Cc1ccc2oc(=O)c3cc(C(=O)N4CCN(c5ncccn5)CC4)sc3c2c1 | 3.98µM[single pt active] | – | – | –
COc1ccc2[nH]cc(CCNc3ncncc3-c3cccnc3)c2c1 | – | – | – | –
COc1ccc(S(=O)(=O)NCCSCc2ccco2)cc1 | 13µM[single pt active] | – | – | –
CCSCC[C@H](N)C(=O)O | –[5.75 µM] | –[8 µM] | –[5.75 µM] | –
O=C(C1CCC(CNc2c(N3CCCCC3)c(=O)c2=O)CC1)N1CCN(c2ccccn2)CC1 (stereo not drawn) | 4µM[single pt active] | – | – | –
O=C(Cn1c(=O)n(Cc2ccco2)c(=O)c2ccccc21)Nc1cccc(Cl)c1 | 2.5µM[single pt active] | 2.5µM | – | –
CN1CCc2cc3c(cc2[C@@H]1[C@H]1OC(=O)c2c1ccc1c2OCO1)OCO3 | – | ? | – | –
CN1C(=O)CC(N2CCC(c3nc4ccccc4[nH]3)CC2)C1=O (stereo not drawn) | 4µM[single pt active] | – | – | –
O=C(c1cc(C(F)(F)F)cc(C(F)(F)F)c1)N1CCC2(CC1)CN(Cc1ccncc1)C2 | – | ? | – | –
C[C@H]1C(=O)O[C@H]2CCN3CC=C(COC(=O)[C@](C)(O)[C@@]1(C)O)[C@H]23 | – | – | – | –
CN(C)CCCO[C@H]1[C@H]([C@H](O)CO)O[C@H]2OC(C)(C)O[C@@H]21 | – | – | – | –
O=C(NCCN1CCOCC1)c1cc(-c2ccc(Cl)cc2)on1 | – | ? | – | –
C/C(=N\O)c1cccc[n+]1Cc1ccccc1 | –[5.75 µM] | –[8 µM] | –[5.75 µM] | –
COc1ccc(S(=O)(=O)N2CCCC(C(=O)Nc3cccnc3)C2)cc1Cl (stereo not drawn) | – | – | – | –
CCN(CC)CCNC(=O)c1cn(C)c2ccc(S(=O)(=O)N(C)C3CCCCC3)cc2c1=O | 4µM[single pt active] | 4µM | – | –
O=C(c1ccncc1)N1CCC2(CC1)CN(Cc1cc(C(F)(F)F)cc(C(F)(F)F)c1)C2 | – | 13µM | – | –
